Assay outcomes: PubChem BioAssay, several laboratories
A selection: hits, their analogues and other compounds. The true share with any hit is near 1.8%.
AI-2 QS modul: Vibrio harveyi AI-2 quorum sensing modulators, primary screen, JMH597 strain, luminescence/OD600 ratio; Vibrio harveyi JMH597 AI-2 luminescence/OD600 ratio, 9 h; active compounds read low; strain lacks LuxN and CqsS sensors; 0 = neutral-control median; activity change, % at 7.5 µM; 0.4% of 300,000 active; in the data active = activity change below about -75%, passing the limit was not always enough;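 note: luminescence divided by OD600 gain over 9 h not by final OD600 alone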
aDG glyco act: activators of alpha-DG glycosylation, primary screen, uHTS, Pro5-aDG cells, AlphaScreen. 0.22% of 360,000 active. activation, % at 10 µM. AID 624168, 2012. alpha-DG glycosylation AlphaScreen (IIH6); 0% Pro5, 100% B10-LARGE cell signal;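 active = activation of at least 8% versus controls, or a plate z-score of at least 8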;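 note: Pro5 are CHO cells carrying HIG-tagged alpha-DG that lacks glycosylation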
Mot1-301 SUMO: yeast Mot1-301 growth rescue at high temperature, primary screen, SUMOylation pathway inhibitor project, S. cerevisiae, ATP luminescence, 38.5C; S. cerevisiae Mot1-301 growth rescue; percent above DMSO median, 100 means doubled; growth rescue, % at 18.8 µM; 1% of 320,000 active;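 active = every valid replicate shows activation above 250% relative to neutral control wells; inactive = the rest, any valid replicate at or below 250%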;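 note: OY570 slx delta 5 strain wells were the positive control but not used for scaling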
ARNT-TACC3 inh: disruptors of ARNT/TACC3 protein interaction, primary screen, biochemical, AlphaScreen, single concentration. inhibition, % at 9.99 µM. AID 623870, 2012. AlphaScreen His-ARNT PAS-B/GST-TACC3 binding, luminescence; TACC3 fragment carries E629A point mutation. Transforming acidic coiled-coil-containing protein 3 (Homo sapiens), Q9Y6A5. 0.66% of 390,000 active;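 active = mean inhibition of replicates at least 50% and at least half of replicates each reaching 50%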;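 note: 0% = complete ARNT plus TACC3 wells and 100% = ARNT alone without TACC3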
A1 inh: caspase 3/7 activation in MEF A1-2A-BIM cells, primary screen, A1 inhibitor project, cell-based, luminescence, HTS. Caspase-Glo 3/7 luminescence, 3 h; percent of clofoctol response, vehicle zero. caspase activation, % (concentration not given with the values). 0.066% of 330,000 active;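 active = over half of replicate activation scores above 10%, or exactly half above 10 with the replicate mean above 10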
* hit, by the source's call; . = not tested or not shown; ! = repeats disagree.

SMILES	AI-2 QS modul	aDG glyco act	Mot1-301 SUMO	ARNT-TACC3 inh	A1 inh
COc1ccc(C(=O)OCC(=O)N2CCN(S(=O)(=O)c3ccc(C)cc3)CC2)cc1[N+](=O)[O-]	.	0	.	9	.
Cc1cc2ccccn2c1C(=O)c1ccc([N+](=O)[O-])cc1[N+](=O)[O-]	24	0	317*	-5	0
NC(=O)CSc1nnc(-c2cccs2)n1Cc1ccco1	0	0	-8	-3	0
Cc1cccc(C)c1N=C1SC(CC(=O)Nc2c(C)cccc2C)C(=O)N1CCc1ccccn1 (stereo unspecified)	2	0	468*	-1	1
Cc1ccccc1C(=O)N/N=C/c1ccc([N+](=O)[O-])s1	-76*	4	-17	5	0
Cc1cccc(/C=N/NC(=O)c2ccncc2)n1	-2	0	-6	63*	0
Oc1ccccc1C=NCCN1CCN(CCN=Cc2ccccc2O)C1c1ccccc1O (stereo unspecified)	.	0	.	71*	.
Cc1onc(-c2c(Cl)cccc2Cl)c1C(=O)NNc1ccccc1	13	0	318*	-8	1
Cc1ccc(Sc2ncccc2C(=O)O)cc1C	-86*	0	-13	-9	0
COc1cc(C2SCC(=O)N2CCCN(C)C)cc(OC)c1OC (stereo unspecified)	23	0	-7	-3	0
CCOc1cc(Br)cc(/C=N/NC(=O)c2cccnc2)c1O	.	1	175	56*	1
CCOC(=O)N1CCN(S(=O)(=O)c2ccc(OCC(=O)OC)c(Cl)c2)CC1	2	0	287*	-7	0
Cc1ccc([C@H]2C(C(=O)O)=CC[C@@H](c3ccc(Cl)cc3)N2S(=O)(=O)c2ccccc2C)cc1	.	0	341*	-1	0
COc1ccc(/C=N/Nc2ccc(C(=O)O)cc2)cc1Br	-96*	0	15	8	0
OC[C@@H]1[C@H](c2ccc(-c3ccc(F)cc3)cc2)[C@H]2CN(Cc3ccncc3)CCCCN12	.	.	.	5	.
Clc1ccc(C2=NCCN2)cc1	23	0	14	-3	0
Cc1[nH]n(-c2ccccc2)c(=O)c1N=Nc1ccccc1	10	0	1	-4	0
O=C(NCCN1CCN(c2ccccc2F)CC1)c1ccc2nc3ccccc3c(=O)n2c1	21	0	.	48*	.
O=C(NCCO)/C(=C\c1ccco1)NC(=O)c1ccco1	11	0	2	-1	1
Cc1nn(C)c(C)c1S(=O)(=O)N(CC(=O)NC1CCCCCC1)c1ccc(C(C)C)cc1	12	0	-2	-12	0
O=C(NC1CCS(=O)(=O)C1)C1CCCN(S(=O)(=O)c2ccc(Cl)cc2)C1 (stereo unspecified)	14	0	5	-3	0
O=C(C[C@@H]1C=C[C@H](NC(=O)NC2CCCCC2)[C@@H](CO)O1)NCc1ccc(F)cc1	.	.	.	-5	.
COc1ccc(N(CC(=O)N/N=C(\C)CCc2ccccc2)S(=O)(=O)c2ccc(C)cc2)cc1	7	0	-20	5	0
CC(=O)c1c(C)[nH]c(C(=O)OCc2cccc(C)c2)c1C	18	2	-7	.	-1
O=[N+]([O-])c1cc2c(cc1/C=N/n1c(-c3ccccc3)n[nH]c1=S)OCO2	0	0	-6	-2	1
SMILES	AI-2 QS modul	aDG glyco act	Mot1-301 SUMO	ARNT-TACC3 inh	A1 inh
COc1ccccc1CCCNC(=O)C1CCC(=O)N(Cc2ccccc2F)C1 (stereo unspecified)	20	0	-8	31	8.6*
CS(=O)(=O)c1ccccc1-c1nnc(NC(=O)Cc2ccccc2)o1	21	0	20	62*	0
CCNC(=O)COC(=O)CCC(=O)c1cccs1	12	0	-1	-5	1
O=C1C(Cl)=C(NCc2cccnc2)C(=O)c2ccccc21	-18	2.9*	21	23	0
COCCCNCCOc1ccc(C(C)(C)c2ccccc2)cc1	-2	4	824*	-2	0
Cc1ccc(-n2c(-c3ccco3)nc3c(cnn3-c3ccccc3C)c2=O)cc1	14	0	-13	-9	1
CCOC(=O)C1CCCN(Cc2nc(N)nc(Nc3ccc(OC)cc3)n2)C1 (stereo unspecified)	22	0	-15	31*	0
Cc1ccsc1/C=N/n1c(-c2ccccn2)n[nH]c1=S	26	0	-6	61*	0
Cc1ccc(CC2CC(=O)N(C(Cc3ccccc3)C(=O)O)C2=O)cc1 (stereo unspecified)	11	0	-5	0	0
COc1cc(N)c2ncccc2c1Br	.	0	.	107*	.
Cc1cccc(C)c1NC(=O)Cn1nc(C)n2cccc2c1=O	-8	0	-2	-6	-1
O=C(O)c1ccccc1-c1ccccc1C(=O)Nc1ccc2c(c1)[nH]c(=O)c1ccccc12	9	0	-4	47*	-1
CCn1c(SCC(N)=O)nc2sc3c(c2c1=O)CCN(C)C3	25	0	-5	4	0
Cc1ccc(CSc2ccc(-c3ccco3)nn2)cc1	-86*	0	-1	.	-6
O=C(O)c1ccc(CNC(=O)c2ccccc2NC(=O)c2cccc([N+](=O)[O-])c2)cc1	35	0	-9	-6	-3
O=C(Nc1nnc(C2CC2)o1)c1ccc(S(=O)(=O)N2CCCc3ccccc32)cc1	68	1	-30	48*	1
Cc1cc(C(=O)NCc2nc(-c3ccccc3)no2)ccc1[N+](=O)[O-]	-10	0	120	-1	0
CC1CCCCN1S(=O)(=O)c1ccc(C(=O)Nc2nnc(C3CC3)o2)cc1 (stereo unspecified)	30	0	5	46*	0
CC(=O)Nc1nc2ccc(C(=O)NCCOC(=O)C3CCCCC3)cc2s1	22	0	-11	-6	0
Fc1ccc(-c2nc3c4ccccc4ccn3c2CC2CCCCC2)cc1	.	4	.	.	.
NC(=O)COC(=O)c1sc2ccccc2c1Cl	20	0	545*	-1	0
Nc1ccc(Oc2ccc3c(c2)C(=O)N(CC2CCCO2)C3=O)cc1 (stereo unspecified)	-10	0	284*	-12	0
C/C(=N\NC(=O)c1cc(Br)ccc1O)c1ccccn1	14	0	6	-22	-11
Cc1ccccc1-c1ccc([C@@H]2[C@H](CO)N3CCCCN(CC4CC4)C[C@@H]23)cc1	.	.	.	2	.
COC(=O)/C=C1\C(=O)N(c2nc3ccc(OC)cc3s2)C(=S)N1c1ccc(F)cc1	32	.	-15	.	0
COC(CNc1nc(SC)nc2sc3c(c12)CCN(C)C3)OC	18	0	-15	-9	0
